# According to the supplement of paper PMC10037445:
# Over roughly 2,900 compounds, “NF-kB SEAP reporter activity, fold change vs agonist alone” has its median near 0.99; the highest 2% begin near 2.6. The list comes from a sample in which the highest values are over-represented; it also holds similar structures and randomly drawn compounds.
# Assays:
# RAW-Dual [1] = test: NF-kB SEAP reporter activity, fold change vs agonist alone; cytotoxicity flag (confluency mask): not cytotoxic; higher = enhanced NF-kB activity
# In short: (§1)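 Library stock was pin-tooled at 50 nL into 384-well plates of RAW-Dual macrophages (50,000 cells/well, DMEM), followed 1 h later by a PRR agonist, and the cells were kept at 37 °C, 5% CO2. Supernatant collected after 20 hours was read for IRF by QuantiLuc luminescence and for NF-κB by QuantiBlue absorbance at 620 nm. Reporter activity is fold change over agonist-alone wells, and a well counted as cytotoxic when its IncuCyte confluency was below 70% of agonist controls in both mask sets.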
# RAW-Dual [2] = test: NF-kB SEAP reporter activity, fold change vs agonist alone; higher = enhanced NF-kB activity; conditions: library stock concentration (final ~1000-fold dilution): 10 mM
# In short: as §1
# RAW-Dual [3] = test: NF-kB SEAP reporter activity, fold change vs agonist alone; cytotoxicity flag (confluency mask): cytotoxic (confluency <70% of control); higher = enhanced NF-kB activity
# In short: as §1
# [4] = agonist: ODN 1826 (TLR9) 0.5 ug/mL
# [5] = agonist: Pam2CSK4 (TLR2/6) 0.1 ug/mL
# [6] = agonist: Pam3CSK4 (TLR2/1) 0.1 ug/mL
# [7] = cytotoxicity flag (confluency mask): not cytotoxic, agonist: Imiquimod (TLR7) […]
# [8] = cytotoxicity flag (confluency mask): not cytotoxic, agonist: MPLA (TLR4) […]
smiles,measurement,setting,value
CC(NC(=O)CCC(F)(F)F)C(=O)NC1C(=O)N(CCO)c2ncccc2-c2ccccc21 (stereo unspecified) (library stock concentration (final ~1000-fold dilution): 10 mM),NF-kB SEAP reporter activity,RAW-Dual [1]; agonist: LPS (TLR4) 0.1 ug/mL,1.05
same,NF-kB SEAP reporter activity,RAW-Dual [1]; [4],0.863
same,NF-kB SEAP reporter activity,RAW-Dual [1]; [5],0.99
same,NF-kB SEAP reporter activity,RAW-Dual [1]; [6],1.16
CNCCCC12CCC(c3ccccc31)c1ccccc12.Cl (library stock concentration (final ~1000-fold dilution): 10 mM),NF-kB SEAP reporter activity,RAW-Dual [1]; agonist: LPS (TLR4) 0.1 ug/mL,1.55
same,NF-kB SEAP reporter activity,RAW-Dual [1]; [4],0.443
same,NF-kB SEAP reporter activity,RAW-Dual [1]; [5],0.537
same,NF-kB SEAP reporter activity,RAW-Dual [1]; [6],0.603
CNCCCC12CCC(c3ccccc31)c1ccccc12.Cl,NF-kB SEAP reporter activity,RAW-Dual [2]; [7],1.4
same,NF-kB SEAP reporter activity,RAW-Dual [2]; [8],1.37
CC(=O)c1ccc2c(c1)c1cc(C(C)=O)ccc1n2CCNC(C)C.Cl,NF-kB SEAP reporter activity,"RAW-Dual [2]; cytotoxicity flag (confluency mask): cytotoxic (confluency <70% of control), agonist: Imiquimod (TLR7) […]",0.156
same,NF-kB SEAP reporter activity,"RAW-Dual [2]; cytotoxicity flag (confluency mask): cytotoxic (confluency <70% of control), agonist: MPLA (TLR4) […]",0.26
CC(=O)c1ccc2c(c1)c1cc(C(C)=O)ccc1n2CCNC(C)C.Cl (library stock concentration (final ~1000-fold dilution): 10 mM),NF-kB SEAP reporter activity,RAW-Dual [3]; agonist: LPS (TLR4) 0.1 ug/mL,0.329
same,NF-kB SEAP reporter activity,RAW-Dual [3]; [4],0.209
same,NF-kB SEAP reporter activity,RAW-Dual [3]; [5],0.0686
same,NF-kB SEAP reporter activity,RAW-Dual [3]; [6],0.155
CC1(C)OC2COC3(COS(N)(=O)=O)OC(C)(C)OC3C2O1 (stereo unspecified),NF-kB SEAP reporter activity,RAW-Dual [2]; [7],0.928
same,NF-kB SEAP reporter activity,RAW-Dual [2]; [8],0.824
CC1(C)OC2COC3(COS(N)(=O)=O)OC(C)(C)OC3C2O1 (stereo unspecified) (library stock concentration (final ~1000-fold dilution): 10 mM),NF-kB SEAP reporter activity,RAW-Dual [1]; agonist: LPS (TLR4) 0.1 ug/mL,0.898
same,NF-kB SEAP reporter activity,RAW-Dual [1]; [4],1.01
same,NF-kB SEAP reporter activity,RAW-Dual [1]; [5],0.955
same,NF-kB SEAP reporter activity,RAW-Dual [1]; [6],1.12
COc1ccc(S(=O)(=O)Nc2cc(-c3c(O)ccc4ccccc34)c(O)c3ccccc23)cc1,NF-kB SEAP reporter activity,RAW-Dual [2]; [7],1.17
same,NF-kB SEAP reporter activity,RAW-Dual [2]; [8],1.61
COc1c(O)c(C)cc2c1C(=O)c1c(O)cccc1C2=O (library stock concentration (final ~1000-fold dilution): 10 mM),NF-kB SEAP reporter activity,RAW-Dual [1]; agonist: LPS (TLR4) 0.1 ug/mL,1.19
same,NF-kB SEAP reporter activity,RAW-Dual [1]; [4],1.02
same,NF-kB SEAP reporter activity,RAW-Dual [1]; [5],1.04
same,NF-kB SEAP reporter activity,RAW-Dual [1]; [6],1.01
COc1ccc(S(=O)(=O)Nc2cc(-c3c(O)ccc4ccccc34)c(O)c3ccccc23)cc1 (library stock concentration (final ~1000-fold dilution): 10 mM),NF-kB SEAP reporter activity,RAW-Dual [1]; agonist: LPS (TLR4) 0.1 ug/mL,4.3
same,NF-kB SEAP reporter activity,RAW-Dual [1]; [4],1.09
same,NF-kB SEAP reporter activity,RAW-Dual [1]; [5],1.29
same,NF-kB SEAP reporter activity,RAW-Dual [1]; [6],1.38
COc1ccc2cccc(CCNC(C)=O)c2c1,NF-kB SEAP reporter activity,RAW-Dual [2]; [7],0.972
same,NF-kB SEAP reporter activity,RAW-Dual [2]; [8],0.963
COc1ccc2cccc(CCNC(C)=O)c2c1 (library stock concentration (final ~1000-fold dilution): 10 mM),NF-kB SEAP reporter activity,RAW-Dual [1]; agonist: LPS (TLR4) 0.1 ug/mL,1.33
same,NF-kB SEAP reporter activity,RAW-Dual [1]; [4],1.09
same,NF-kB SEAP reporter activity,RAW-Dual [1]; [5],1.03
same,NF-kB SEAP reporter activity,RAW-Dual [1]; [6],1.19
COc1c(O)c(C)cc2c1C(=O)c1c(O)cccc1C2=O,NF-kB SEAP reporter activity,RAW-Dual [2]; [7],0.981
same,NF-kB SEAP reporter activity,RAW-Dual [2]; [8],1.08
CCOc1ccc(Cc2cc(C34OCC(CO)(O3)C(O)C(O)C4O)ccc2Cl)cc1 (stereo unspecified),NF-kB SEAP reporter activity,RAW-Dual [2]; [8],1.09
CN1CC(=O)N2C(Cc3c([nH]c4ccccc34)C2c2ccc3c(c2)OCO3)C1=O (stereo unspecified),NF-kB SEAP reporter activity,RAW-Dual [2]; [7],0.955
same,NF-kB SEAP reporter activity,RAW-Dual [2]; [8],0.984
Cc1cc([N+](=O)[O-])ccc1NS(=O)(=O)c1cc(Cl)ccc1Cl,NF-kB SEAP reporter activity,RAW-Dual [2]; [7],1.01
same,NF-kB SEAP reporter activity,RAW-Dual [2]; [8],1.41
COC(C)Cn1c(=O)n(C)c2cnc3ccc(-c4cncc(C(C)(C)O)c4)cc3c21 (stereo unspecified) (library stock concentration (final ~1000-fold dilution): 10 mM),NF-kB SEAP reporter activity,RAW-Dual [1]; agonist: LPS (TLR4) 0.1 ug/mL,1.84
same,NF-kB SEAP reporter activity,RAW-Dual [1]; [4],1.26
same,NF-kB SEAP reporter activity,RAW-Dual [1]; [5],0.476
same,NF-kB SEAP reporter activity,RAW-Dual [1]; [6],1.03
Cc1cc([N+](=O)[O-])ccc1NS(=O)(=O)c1cc(Cl)ccc1Cl (library stock concentration (final ~1000-fold dilution): 10 mM),NF-kB SEAP reporter activity,RAW-Dual [1]; agonist: LPS (TLR4) 0.1 ug/mL,3.09
same,NF-kB SEAP reporter activity,RAW-Dual [1]; [4],0.67
same,NF-kB SEAP reporter activity,RAW-Dual [1]; [5],0.323
same,NF-kB SEAP reporter activity,RAW-Dual [1]; [6],0.349
Cc1ccc([N+](=O)[O-])cc1S(=O)(=O)N(C)C (library stock concentration (final ~1000-fold dilution): 10 mM),NF-kB SEAP reporter activity,RAW-Dual [1]; agonist: LPS (TLR4) 0.1 ug/mL,1.07
same,NF-kB SEAP reporter activity,RAW-Dual [1]; [4],0.867
same,NF-kB SEAP reporter activity,RAW-Dual [1]; [5],0.994
same,NF-kB SEAP reporter activity,RAW-Dual [1]; [6],1.36
CCOc1ccc(Cc2cc(C34OCC(CO)(O3)C(O)C(O)C4O)ccc2Cl)cc1 (stereo unspecified) (library stock concentration (final ~1000-fold dilution): 10 mM),NF-kB SEAP reporter activity,RAW-Dual [1]; agonist: LPS (TLR4) 0.1 ug/mL,0.975
same,NF-kB SEAP reporter activity,RAW-Dual [1]; [4],1.1
same,NF-kB SEAP reporter activity,RAW-Dual [1]; [5],1.13
same,NF-kB SEAP reporter activity,RAW-Dual [1]; [6],0.829
CN1CC(=O)N2C(Cc3c([nH]c4ccccc34)C2c2ccc3c(c2)OCO3)C1=O (stereo unspecified) (library stock concentration (final ~1000-fold dilution): 10 mM),NF-kB SEAP reporter activity,RAW-Dual [1]; agonist: LPS (TLR4) 0.1 ug/mL,1.17
same,NF-kB SEAP reporter activity,RAW-Dual [1]; [4],1.18
same,NF-kB SEAP reporter activity,RAW-Dual [1]; [5],1.13
same,NF-kB SEAP reporter activity,RAW-Dual [1]; [6],1.11
Cc1ccc([N+](=O)[O-])cc1S(=O)(=O)N(C)C,NF-kB SEAP reporter activity,RAW-Dual [2]; [7],0.951
same,NF-kB SEAP reporter activity,RAW-Dual [2]; [8],1.14
O=S(=O)(NCCSSCCNS(=O)(=O)c1cc(Cl)ccc1Cl)c1cc(Cl)ccc1Cl (library stock concentration (final ~1000-fold dilution): 10 mM),NF-kB SEAP reporter activity,RAW-Dual [1]; agonist: LPS (TLR4) 0.1 ug/mL,0.705
same,NF-kB SEAP reporter activity,RAW-Dual [1]; [4],0.705
same,NF-kB SEAP reporter activity,RAW-Dual [1]; [5],0.573
same,NF-kB SEAP reporter activity,RAW-Dual [1]; [6],0.312
O=S(=O)(NCCSSCCNS(=O)(=O)c1cc(Cl)ccc1Cl)c1cc(Cl)ccc1Cl,NF-kB SEAP reporter activity,RAW-Dual [2]; [7],1.13
same,NF-kB SEAP reporter activity,RAW-Dual [2]; [8],1.03
COc1ccc(CCN(C)CCCC(C#N)(c2ccc(OC)c(OC)c2)C(C)C)cc1OC.Cl (stereo unspecified),NF-kB SEAP reporter activity,RAW-Dual [2]; [7],0.98
same,NF-kB SEAP reporter activity,RAW-Dual [2]; [8],1.03
COc1ccc(CCN(C)CCCC(C#N)(c2ccc(OC)c(OC)c2)C(C)C)cc1OC.Cl (stereo unspecified) (library stock concentration (final ~1000-fold dilution): 10 mM),NF-kB SEAP reporter activity,RAW-Dual [1]; agonist: LPS (TLR4) 0.1 ug/mL,1.06
same,NF-kB SEAP reporter activity,RAW-Dual [1]; [4],0.89
same,NF-kB SEAP reporter activity,RAW-Dual [1]; [5],0.949
same,NF-kB SEAP reporter activity,RAW-Dual [1]; [6],1.04
COC(C)Cn1c(=O)n(C)c2cnc3ccc(-c4cncc(C(C)(C)O)c4)cc3c21 (stereo unspecified),NF-kB SEAP reporter activity,RAW-Dual [2]; [7],0.865
same,NF-kB SEAP reporter activity,RAW-Dual [2]; [8],1.85
